The target of assay [1] is Sphingosine kinase 1 (Homo sapiens) (UniProt Q9NYA1). To be noted: at 1 µM.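 Note: mean SPHK1 inhibition value reported from the GSK PKIS kinase panel screen.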
Assay [2] has as its target T1, Sphingosine kinase 2 (Homo sapiens) (UniProt Q9NRA0).
T1 sequence (whole entry): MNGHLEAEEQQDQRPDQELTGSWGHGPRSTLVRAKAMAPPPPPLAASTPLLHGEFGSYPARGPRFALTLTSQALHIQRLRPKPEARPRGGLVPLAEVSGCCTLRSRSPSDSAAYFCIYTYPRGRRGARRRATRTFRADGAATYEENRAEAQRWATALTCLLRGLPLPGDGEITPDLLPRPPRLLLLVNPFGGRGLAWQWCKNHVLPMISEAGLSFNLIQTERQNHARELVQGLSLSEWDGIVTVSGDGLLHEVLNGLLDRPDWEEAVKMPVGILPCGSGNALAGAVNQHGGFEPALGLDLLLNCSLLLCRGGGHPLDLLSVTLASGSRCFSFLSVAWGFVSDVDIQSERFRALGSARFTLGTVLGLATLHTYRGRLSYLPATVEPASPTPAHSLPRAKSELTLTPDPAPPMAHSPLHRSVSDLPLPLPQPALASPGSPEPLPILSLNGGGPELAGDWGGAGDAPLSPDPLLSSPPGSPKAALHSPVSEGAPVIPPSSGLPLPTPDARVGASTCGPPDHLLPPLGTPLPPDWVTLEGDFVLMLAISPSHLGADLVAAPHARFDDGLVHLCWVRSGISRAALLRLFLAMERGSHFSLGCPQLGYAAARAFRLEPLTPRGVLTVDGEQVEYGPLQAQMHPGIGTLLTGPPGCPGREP
To be noted: at 0.1 µM.

The target of assay [3] is T1, Sphingosine kinase 2 (Homo sapiens). To be noted: at 1 µM.
The target of assay [4] is Casein kinase II subunit alpha (Homo sapiens) (UniProt P68400). The conditions noted are these: at 0.1 µM.
Chain of Casein kinase II subunit alpha (Homo sapiens) (P68400 whole entry, looked up): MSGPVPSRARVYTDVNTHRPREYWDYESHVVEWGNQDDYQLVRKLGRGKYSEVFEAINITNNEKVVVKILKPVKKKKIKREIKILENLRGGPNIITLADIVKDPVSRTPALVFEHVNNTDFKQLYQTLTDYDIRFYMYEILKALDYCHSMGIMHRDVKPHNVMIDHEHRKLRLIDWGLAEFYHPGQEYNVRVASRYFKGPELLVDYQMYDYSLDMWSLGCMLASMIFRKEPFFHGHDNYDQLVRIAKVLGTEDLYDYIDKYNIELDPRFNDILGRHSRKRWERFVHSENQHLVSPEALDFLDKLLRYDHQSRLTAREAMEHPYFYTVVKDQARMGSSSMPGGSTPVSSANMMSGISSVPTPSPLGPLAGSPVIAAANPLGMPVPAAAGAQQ
Assay [5] has the same target. To be noted: at 1 µM.
The target in assay [6] is T2, Inhibitor of nuclear factor kappa-B kinase subunit alpha (Homo sapiens) (UniProt O15111).
T2 sequence (whole entry): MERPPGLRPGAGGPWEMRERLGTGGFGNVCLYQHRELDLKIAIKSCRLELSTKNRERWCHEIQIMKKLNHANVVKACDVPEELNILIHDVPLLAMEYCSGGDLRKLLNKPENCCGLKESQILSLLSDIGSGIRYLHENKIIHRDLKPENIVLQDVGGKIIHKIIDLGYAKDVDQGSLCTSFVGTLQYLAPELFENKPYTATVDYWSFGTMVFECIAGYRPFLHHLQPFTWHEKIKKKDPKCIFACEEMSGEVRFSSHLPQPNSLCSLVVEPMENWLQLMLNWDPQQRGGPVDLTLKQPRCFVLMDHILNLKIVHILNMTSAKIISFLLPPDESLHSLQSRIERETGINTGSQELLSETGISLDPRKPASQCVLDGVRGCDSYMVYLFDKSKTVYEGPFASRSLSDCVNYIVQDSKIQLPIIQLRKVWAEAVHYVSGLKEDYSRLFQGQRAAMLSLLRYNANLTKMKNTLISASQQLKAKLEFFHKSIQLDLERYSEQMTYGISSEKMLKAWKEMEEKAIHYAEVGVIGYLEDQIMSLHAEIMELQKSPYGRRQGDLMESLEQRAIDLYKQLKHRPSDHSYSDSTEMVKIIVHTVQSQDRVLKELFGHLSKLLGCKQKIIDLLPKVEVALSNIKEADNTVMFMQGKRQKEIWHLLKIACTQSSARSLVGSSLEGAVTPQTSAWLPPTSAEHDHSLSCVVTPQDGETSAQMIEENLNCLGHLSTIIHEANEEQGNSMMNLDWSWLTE
The conditions noted are these: at 0.1 µM.

The target of assay [7] is T2, Inhibitor of nuclear factor kappa-B kinase subunit alpha (Homo sapiens). To be noted: at 1 µM.
Assay [8] concerns the target T3, Inhibitor of nuclear factor kappa-B kinase subunit beta (Homo sapiens) (UniProt O14920).
T3 sequence (whole entry): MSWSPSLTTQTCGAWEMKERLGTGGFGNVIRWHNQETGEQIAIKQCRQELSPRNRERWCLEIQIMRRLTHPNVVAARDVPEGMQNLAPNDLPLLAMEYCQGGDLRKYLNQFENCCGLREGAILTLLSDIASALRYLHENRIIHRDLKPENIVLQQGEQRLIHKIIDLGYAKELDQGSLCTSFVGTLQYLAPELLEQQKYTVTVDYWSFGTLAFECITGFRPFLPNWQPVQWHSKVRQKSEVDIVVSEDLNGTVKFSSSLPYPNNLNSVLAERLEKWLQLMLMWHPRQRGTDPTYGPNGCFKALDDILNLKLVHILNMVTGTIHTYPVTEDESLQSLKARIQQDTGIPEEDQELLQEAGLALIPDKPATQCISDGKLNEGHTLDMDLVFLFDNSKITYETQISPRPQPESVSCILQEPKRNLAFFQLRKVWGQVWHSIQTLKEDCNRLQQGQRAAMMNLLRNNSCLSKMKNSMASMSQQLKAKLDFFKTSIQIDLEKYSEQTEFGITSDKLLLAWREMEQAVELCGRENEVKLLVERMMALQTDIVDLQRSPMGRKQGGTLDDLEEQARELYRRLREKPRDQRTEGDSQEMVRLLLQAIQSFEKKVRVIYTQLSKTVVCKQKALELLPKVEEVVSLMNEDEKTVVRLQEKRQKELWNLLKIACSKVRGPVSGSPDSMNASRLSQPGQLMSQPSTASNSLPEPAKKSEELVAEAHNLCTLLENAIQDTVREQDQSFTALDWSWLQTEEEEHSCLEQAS
To be noted: at 0.1 µM.

Assay [9] addresses T3, Inhibitor of nuclear factor kappa-B kinase subunit beta (Homo sapiens). The conditions noted are these: at 1 µM.
For assay [10], the target named is T4, Inhibitor of nuclear factor kappa-B kinase subunit epsilon (Homo sapiens) (UniProt Q14164).
T4 sequence (whole entry): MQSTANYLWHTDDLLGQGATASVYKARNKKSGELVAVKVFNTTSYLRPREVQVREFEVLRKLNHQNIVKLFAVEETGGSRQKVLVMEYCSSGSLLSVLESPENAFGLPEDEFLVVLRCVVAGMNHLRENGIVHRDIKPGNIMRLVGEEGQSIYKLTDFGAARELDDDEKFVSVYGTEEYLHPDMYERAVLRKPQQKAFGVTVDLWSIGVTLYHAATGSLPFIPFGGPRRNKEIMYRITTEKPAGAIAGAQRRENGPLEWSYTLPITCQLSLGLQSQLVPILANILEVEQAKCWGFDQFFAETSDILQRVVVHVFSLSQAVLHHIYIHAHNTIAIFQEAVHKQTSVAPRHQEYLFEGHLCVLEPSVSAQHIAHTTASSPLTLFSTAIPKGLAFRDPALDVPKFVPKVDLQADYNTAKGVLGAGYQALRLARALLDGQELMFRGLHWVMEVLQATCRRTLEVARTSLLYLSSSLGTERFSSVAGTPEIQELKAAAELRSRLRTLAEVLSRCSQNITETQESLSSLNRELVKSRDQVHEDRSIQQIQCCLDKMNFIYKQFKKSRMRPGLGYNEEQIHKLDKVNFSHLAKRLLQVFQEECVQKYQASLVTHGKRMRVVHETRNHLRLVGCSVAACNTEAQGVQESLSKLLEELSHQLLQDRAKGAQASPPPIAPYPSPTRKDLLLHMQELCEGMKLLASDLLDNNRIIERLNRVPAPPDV
To be noted: at 0.1 µM.

The target of assay [11] is T4, Inhibitor of nuclear factor kappa-B kinase subunit epsilon (Homo sapiens). The conditions noted are these: at 1 µM.
Assay [12] concerns the target T5, Serine/threonine-protein kinase Nek1 (Homo sapiens) (UniProt Q96PY6).
T5 sequence (whole entry): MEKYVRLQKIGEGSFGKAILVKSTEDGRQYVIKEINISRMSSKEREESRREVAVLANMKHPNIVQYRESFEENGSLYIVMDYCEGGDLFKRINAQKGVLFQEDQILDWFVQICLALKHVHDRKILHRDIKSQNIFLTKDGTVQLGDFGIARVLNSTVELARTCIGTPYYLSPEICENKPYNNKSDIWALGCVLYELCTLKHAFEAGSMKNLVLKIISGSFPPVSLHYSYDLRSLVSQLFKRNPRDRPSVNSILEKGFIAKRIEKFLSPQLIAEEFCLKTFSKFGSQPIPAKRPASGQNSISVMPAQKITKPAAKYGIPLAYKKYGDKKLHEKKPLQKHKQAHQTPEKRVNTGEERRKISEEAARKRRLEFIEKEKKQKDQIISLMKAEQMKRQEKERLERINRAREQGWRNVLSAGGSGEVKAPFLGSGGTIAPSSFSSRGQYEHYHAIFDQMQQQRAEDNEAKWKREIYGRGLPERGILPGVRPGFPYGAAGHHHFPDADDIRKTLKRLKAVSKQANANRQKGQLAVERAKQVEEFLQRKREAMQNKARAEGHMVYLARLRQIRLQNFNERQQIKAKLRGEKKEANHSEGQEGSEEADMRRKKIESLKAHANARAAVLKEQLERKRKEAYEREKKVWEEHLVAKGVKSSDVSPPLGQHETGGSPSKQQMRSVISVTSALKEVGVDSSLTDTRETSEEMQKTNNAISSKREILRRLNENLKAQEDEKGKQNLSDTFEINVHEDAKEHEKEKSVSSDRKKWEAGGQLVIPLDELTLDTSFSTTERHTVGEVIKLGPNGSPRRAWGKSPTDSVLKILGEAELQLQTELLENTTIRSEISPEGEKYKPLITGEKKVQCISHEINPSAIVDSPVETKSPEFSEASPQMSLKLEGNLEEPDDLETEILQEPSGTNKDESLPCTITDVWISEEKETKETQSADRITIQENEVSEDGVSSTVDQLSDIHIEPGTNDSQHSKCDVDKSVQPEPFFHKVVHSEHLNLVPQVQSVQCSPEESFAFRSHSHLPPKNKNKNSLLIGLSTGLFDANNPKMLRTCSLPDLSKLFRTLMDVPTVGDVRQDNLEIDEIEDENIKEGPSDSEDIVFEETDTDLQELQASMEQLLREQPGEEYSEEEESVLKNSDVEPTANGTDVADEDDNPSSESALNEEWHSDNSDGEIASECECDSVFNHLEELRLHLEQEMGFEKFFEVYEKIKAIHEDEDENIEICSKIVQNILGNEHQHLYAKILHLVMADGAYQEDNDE
To be noted: at 0.1 µM.

For assay [13], the target named is T5, Serine/threonine-protein kinase Nek1 (Homo sapiens). To be noted: at 1 µM.
For assay [14], the target named is T6, Serine/threonine-protein kinase Nek2 (Homo sapiens) (UniProt P51955).
T6 sequence (whole entry): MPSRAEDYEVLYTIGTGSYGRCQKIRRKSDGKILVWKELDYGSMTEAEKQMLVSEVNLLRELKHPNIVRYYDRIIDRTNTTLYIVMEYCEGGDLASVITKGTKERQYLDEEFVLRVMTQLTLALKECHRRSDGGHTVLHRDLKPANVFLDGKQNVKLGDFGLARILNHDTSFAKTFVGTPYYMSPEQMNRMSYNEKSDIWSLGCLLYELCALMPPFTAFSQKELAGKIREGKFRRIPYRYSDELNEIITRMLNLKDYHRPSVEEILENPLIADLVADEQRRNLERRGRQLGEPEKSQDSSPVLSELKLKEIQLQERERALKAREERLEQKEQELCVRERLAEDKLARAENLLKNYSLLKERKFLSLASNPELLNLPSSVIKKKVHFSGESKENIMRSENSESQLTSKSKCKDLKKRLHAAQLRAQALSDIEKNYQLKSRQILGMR
The conditions noted are these: at 0.1 µM.

Assay [15] concerns the target T6, Serine/threonine-protein kinase Nek2 (Homo sapiens). To be noted: at 1 µM.
For assay [16], the target named is Serine/threonine-protein kinase Nek6 (Homo sapiens) (UniProt Q9HC98). The conditions noted are these: at 0.1 µM.
Chain of Serine/threonine-protein kinase Nek6 (Homo sapiens) (Q9HC98 whole entry): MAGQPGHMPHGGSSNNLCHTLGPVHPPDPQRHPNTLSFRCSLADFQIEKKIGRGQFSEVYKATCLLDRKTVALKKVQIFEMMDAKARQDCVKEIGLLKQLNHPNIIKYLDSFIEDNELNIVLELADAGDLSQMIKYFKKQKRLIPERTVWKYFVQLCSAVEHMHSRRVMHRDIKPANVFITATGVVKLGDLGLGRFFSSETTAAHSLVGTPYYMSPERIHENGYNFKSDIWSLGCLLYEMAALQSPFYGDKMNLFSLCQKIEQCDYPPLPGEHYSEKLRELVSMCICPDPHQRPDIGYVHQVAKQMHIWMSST
The target is the same in assay [17]. The conditions noted are these: at 1 µM.
Assay [18] concerns the target Serine/threonine-protein kinase Nek7 (Homo sapiens) (UniProt Q8TDX7). To be noted: at 0.1 µM.
Assay [19] shares this target. To be noted: at 1 µM.
The target in assay [20] is T7, Serine/threonine-protein kinase Nek9 (Homo sapiens) (UniProt Q8TD19).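 Note: reported value is the mean percent inhibition of NEK9.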
T7 sequence (whole entry): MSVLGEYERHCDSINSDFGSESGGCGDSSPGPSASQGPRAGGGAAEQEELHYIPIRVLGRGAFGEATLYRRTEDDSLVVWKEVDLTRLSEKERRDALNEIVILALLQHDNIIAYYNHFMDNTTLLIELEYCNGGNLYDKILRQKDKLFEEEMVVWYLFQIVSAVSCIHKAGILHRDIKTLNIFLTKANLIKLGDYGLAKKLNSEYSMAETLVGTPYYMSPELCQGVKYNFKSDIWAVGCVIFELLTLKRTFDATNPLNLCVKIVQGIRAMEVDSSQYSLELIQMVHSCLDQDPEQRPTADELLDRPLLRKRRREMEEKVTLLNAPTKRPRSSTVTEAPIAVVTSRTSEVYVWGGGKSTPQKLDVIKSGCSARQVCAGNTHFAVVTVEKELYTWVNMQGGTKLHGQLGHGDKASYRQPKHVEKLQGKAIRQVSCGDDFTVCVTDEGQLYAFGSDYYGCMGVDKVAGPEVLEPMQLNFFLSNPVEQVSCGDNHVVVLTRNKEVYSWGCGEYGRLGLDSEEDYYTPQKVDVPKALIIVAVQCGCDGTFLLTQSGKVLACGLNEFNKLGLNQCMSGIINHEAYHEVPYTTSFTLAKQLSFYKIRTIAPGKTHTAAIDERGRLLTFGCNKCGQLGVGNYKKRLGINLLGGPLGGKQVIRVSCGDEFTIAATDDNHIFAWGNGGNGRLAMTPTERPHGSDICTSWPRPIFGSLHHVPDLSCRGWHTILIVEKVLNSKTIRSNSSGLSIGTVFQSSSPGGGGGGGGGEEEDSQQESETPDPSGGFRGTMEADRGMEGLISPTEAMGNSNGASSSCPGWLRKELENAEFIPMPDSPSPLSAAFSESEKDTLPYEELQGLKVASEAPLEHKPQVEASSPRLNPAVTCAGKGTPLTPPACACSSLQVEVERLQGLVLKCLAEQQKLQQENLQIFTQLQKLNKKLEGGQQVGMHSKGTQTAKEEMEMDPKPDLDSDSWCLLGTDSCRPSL
The conditions noted are these: at 0.1 µM.

Chain of Serine/threonine-protein kinase Nek7 (Homo sapiens) (Q8TDX7 whole entry, looked up): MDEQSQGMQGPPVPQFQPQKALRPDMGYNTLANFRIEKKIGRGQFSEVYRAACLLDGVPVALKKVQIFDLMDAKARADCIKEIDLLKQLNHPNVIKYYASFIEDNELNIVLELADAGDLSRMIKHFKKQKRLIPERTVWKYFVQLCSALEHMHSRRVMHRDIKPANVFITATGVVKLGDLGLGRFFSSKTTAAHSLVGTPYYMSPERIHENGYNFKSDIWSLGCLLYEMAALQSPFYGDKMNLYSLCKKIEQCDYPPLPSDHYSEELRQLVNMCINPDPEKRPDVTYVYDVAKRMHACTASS
Chain of Sphingosine kinase 1 (Homo sapiens) (Q9NYA1 whole entry): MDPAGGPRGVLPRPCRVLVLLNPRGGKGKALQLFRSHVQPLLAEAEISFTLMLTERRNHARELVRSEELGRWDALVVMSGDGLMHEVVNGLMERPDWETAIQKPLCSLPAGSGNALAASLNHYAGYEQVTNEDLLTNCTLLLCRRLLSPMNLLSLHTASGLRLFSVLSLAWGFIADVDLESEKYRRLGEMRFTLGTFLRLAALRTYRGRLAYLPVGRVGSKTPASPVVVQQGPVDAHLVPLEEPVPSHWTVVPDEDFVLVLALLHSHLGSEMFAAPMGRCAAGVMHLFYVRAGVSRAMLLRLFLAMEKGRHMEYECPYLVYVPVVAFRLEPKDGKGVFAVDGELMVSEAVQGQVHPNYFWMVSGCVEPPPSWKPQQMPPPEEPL

A word on the inhibition: it is the drop in the measured response relative to a control, in per cent. In the case of `N#Cc1c(NC(=O)CN2CCOCC2)sc2c1CCCC2`, the inhibition in assay [1] was -2.59%; in [2], 1.39%; in [3], -0.6%; in [4] it was 6.02%; in assay [5], 10.9%; in assay [6], 6.78%. In addition, the inhibition in assay [7] came to 6.16%; in assay [8] it was 4.25%; in [9] it was 5.09%; in [10], 9.02%; in assay [11], 92%; in assay [12], 2.42%. The inhibition was 6.07% in assay [13]; 4.61% in assay [14]; 4.37% in assay [15]; 3.33% in [16]; 5.18% in [17]; 2.96% in assay [18]. In addition, the inhibition in [19] turned out to be 3.61%; in [20], 6.26%.

Values taken from ChEMBL document CHEMBL1961873, “Compounds: GSK PKIS; Assays: Nanosyn kinase panel” (2012).
